Assay results reported in PubChem BioAssay.
Entries with a potency or affinity are not part of this list. Results filed as inconclusive are left out. Active and inactive are the calls of the source. Unless noted, the rule behind the calls is not given here.

Columns and labels:
[1] = RMG-1 ovarian cancer cell viability loss – cherry-pick, dose response (AID 687029;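 active = signal drop whose fitted half-maximal concentration is at most twice the top valid dose, in every test run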;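 note: cells exposed to compound for 96 hours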)
[2] = IOSE-T80 viability loss, PAX8-independent line – cell-based, cherry-pick, selectivity assay for PAX8 inhibitor project, dose response (AID 687032;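 active = fitted half-maximal concentration for viability loss no higher than twice the top valid dose, in every repeat run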;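 note: cells exposed to compound for 96 h before reading; 0% = neutral control wells and -100% = 2 µM mitoxantrone kill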)
[3] = CMV-driven luciferase expression suppression in HEK293 – cell-based, luminescence, dry powder, counter-screen for Pax8 inhibitor project, dose response (AID 743020;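 active = signal-lowering compounds whose fitted half-maximal concentration is at or below twice the top tested dose in every run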;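 note: HEK293 cells stably expressing the CMV luciferase reporter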)
[4] = general cell-killing toxicity readout – plate reader, dry powder samples, cytotoxicity control for PAX8 inhibitor project, dose response (AID 743021)
[5] = IGROV1 cell killing – plate reader, dry powder samples, PAX8 inhibitor project, dose response (AID 743043);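 note: more negative means fewer viable cells or more cytotoxicity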
[6] = OVCAR-3 cell viability loss – plate reader, dry powder samples, PAX8 inhibitor project, dose response (AID 743044)
[7] = toxicity toward immortalized ovarian surface epithelium – cell-based, plate reader, dry powder samples, cytotoxicity control for PAX8 inhibitor project, dose response (AID 743045);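 note: 0% = neutral control median and -100% = positive control median; more negative values mean more cell killing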
[8] = A2780 cell killing – plate reader, dry powder samples, cytotoxicity control, dose response (AID 743046);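 note: 0% = neutral control wells and -100% = cytotoxic reference compound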
[9] = OVCAR8 cell viability loss – plate reader, dry powder samples, PAX8 project, dose response (AID 743197)
[10] = max activity: at 35 µM, stronger effect = lower value unless noted

Measured: max activity

O=C(CCCN1C(=O)/C(=C/c2ccccc2OC(F)F)SC1=S)Nc1cccnc1
inactive: [1] | [2] | [3] | [4]

COC(=O)[C@@]12C[C@@H](CC(=O)N3CCN(C(=O)c4ccco4)CC3)C(=O)N(Cc3ccco3)C1=CCC(C)(C)C2
inactive: [1] | [2] | [3] | [4]

CCc1ccc2[nH]c3nc(N/N=C/c4ccc(O)cc4O)nnc3c2c1
inactive: [1] | [2] | [3] | [4]

O=C(O)c1cccc(N/N=C/c2cccs2)c1
inactive: [1] | [2] | [3] | [4]

O=C(Nc1ccc(S(=O)(=O)NC2=NCCCCC2)cc1)c1ccc([N+](=O)[O-])s1
inactive: [1] | [2] | [3] | [4]

COc1ccc(C(=O)c2cc([N+](=O)[O-])ccc2N2CCOCC2)cc1
inactive: [1] | [2] | [3] | [4]

N=c1n(Cc2ccccc2)c2ccccc2n1CC(O)COc1ccc(Cl)cc1Cl (stereo not given)
inactive: [1] | [2] | [3] | [4]

COc1nn(-c2ccccc2)c(=O)c(Cl)c1Cl
inactive: [1] | [2] | [3] | [4]

CN1c2ccc(C3=CCCCC3)cc2[C@H]2[C@H](CCN2C(=O)NC2CCCCC2)[C@@H]1CO
inactive: [1] | [2] | [3] | [4] | [5] | [6]; [10] 17.4% [at 0.56 µM, stronger effect = lower value] | [7] | [8]

C[C@@H]1CN([C@@H](C)CO)C(=O)c2cc(NC(=O)Nc3ccc(C(F)(F)F)cc3)ccc2O[C@@H](C)CCCCO[C@@H]1CN(C)Cc1ccc2c(c1)OCO2
inactive: [1] | [2] | [3] | [4] | [5] | [6]; [10] -5.57% [at 16 µM, stronger effect = lower value] | [7]

Cc1ccccc1-c1ccc2c(c1)O[C@H](CN(C)C(=O)Nc1ccc(C(F)(F)F)cc1)[C@H](C)CN([C@H](C)CO)S2(=O)=O
inactive: [1] | [2] | [3] | [4] | [5] | [6]; [10] -27.3% | [7]

COc1ccc(NC(=O)Nc2ccc3c(c2)C(=O)N([C@@H](C)CO)C[C@@H](C)[C@@H](CN(C)Cc2ccc(Cl)c(Cl)c2)OCCCC[C@@H](C)O3)cc1
inactive: [1] | [2] | [3] | [4] | [5] | [6]; [10] -14.2% | [7] | [8]

C[C@H](CO)N1C[C@H](C)[C@H](CN(C)S(=O)(=O)c2ccccc2)OCCCC[C@H](C)Oc2ccc(NS(=O)(=O)c3ccc(Cl)cc3)cc2C1=O
inactive: [1] | [2] | [3] | [4] | [5] | [6]; [10] -18.9% | [7]

C[C@H]1CN([C@@H](C)CO)C(=O)c2c(c3ccccc3n2C)-c2ccccc2CO[C@H]1CN(C)S(=O)(=O)c1ccc(C(F)(F)F)cc1
inactive: [1] | [2] | [3] | [4] | [5] | [6]; [10] -24.4% | [7] | [8]

CCc1ccc(CNC(=O)C2CCCN(c3nnc(C)c4c(C)n(-c5ccccc5)nc34)C2)cc1 (stereo not given)
inactive: [1] | [2] | [3] | [4]

O=C(C[C@@H]1C[C@@H]2c3cc(NS(=O)(=O)c4ccc(F)cc4)ccc3O[C@@H]2[C@@H](CO)O1)NCc1ccc(-c2ccccc2)cc1
inactive: [1] | [2] | [3] | [4] | [5] | [6]; [10] -23.3% [at 16 µM, stronger effect = lower value] | [7]

C[C@H](CO)N1C[C@H](C)[C@@H](CN(C)Cc2ccc(Cl)c(Cl)c2)OCCCC[C@H](C)Oc2ccc(NS(=O)(=O)c3ccc(F)cc3)cc2C1=O
inactive: [1] | [2] | [3] | [4] | [5] | [6]; [10] -28.3% | [7]

C[C@H](CO)N1C[C@H](C)[C@@H](CN(C)Cc2ccc(Cl)c(Cl)c2)OCCCC[C@H](C)Oc2ccc(NS(=O)(=O)c3ccc(Cl)cc3)cc2C1=O
inactive: [1] | [2] | [3] | [4] | [5] | [6]; [10] -25.3% | [7]

COc1ccccc1C#Cc1ccc([C@@H]2[C@@H](C#N)N(C(=O)C3CCCCC3)[C@H]2CO)cc1
inactive: [1] | [2] | [3] | [4] | [5] | [6]; [10] 26.7% [at 30 µM, stronger effect = lower value] | [6]; [10] | [7] | [8] | [9]

Cc1ccc(S(=O)(=O)Nc2ccc3c(c2)C(=O)N([C@H](C)CO)C[C@@H](C)[C@H](CN(C)S(=O)(=O)c2ccccc2)OCCCC[C@H](C)O3)cc1
inactive: [1] | [2] | [3] | [4] | [5] | [6]; [10] -31.1% | [7]

C=C1C(=O)O[C@@H]2[C@H]1CC[C@H](C)[C@]1(O)CCC(=O)[C@@]21C
inactive: [1] | [2] | [3] | [4]

C[C@H]1CN([C@@H](C)CO)C(=O)Cc2cc(NC(=O)Nc3ccc4c(c3)OCO4)ccc2O[C@@H]1CN(C)CC1CCCCC1
inactive: [1] | [2] | [3] | [4] | [5] | [6]; [10] -10.1% | [7]

CCCCCCN1C[C@@H](n2cc(-c3ccc(F)cc3)nn2)[C@H](O)C[C@@H]1c1ccc(Cl)cc1
inactive: [1] | [2] | [3] | [4]

C[C@@H]1CN([C@H](C)CO)C(=O)c2cc(NC(=O)CCCCCC(=O)Nc3ccccc3N)ccc2O[C@@H](C)CCCCO[C@H]1CN(C)Cc1ccc(Cl)c(Cl)c1
inactive: [1] | [2] | [3] | [4] | [5] | [6]; [10] -28.2% | [7] | [8]

O=C(C[C@@H]1CC[C@H]2[C@@H](COC[C@@H](O)CN2Cc2cccc(C(F)(F)F)c2)O1)NCc1ccc(F)cc1
inactive: [1] | [2] | [3] | [4] | [5] | [6]; [10] 13.4% [at 2.1 µM, stronger effect = lower value] | [7] | [8]

O=C(Nc1ccc(C(F)(F)F)cc1)N1C[C@@H]2N[C@H](C1)C2c1ccc(-c2cccc(F)c2)cc1 (stereo not given in full)
inactive: [1] | [2] | [3] | [4] | [5] | [6]; NIH:OVCAR-3 ovarian cancer cell viability, at 8 µM, stronger effect = lower value -9.78% | [6]; NIH:OVCAR-3 ovarian cancer cell viability, at 35 µM, stronger effect = lower value -0.968% | [7] | [8] | [9]

O=C(Nc1cccc(Br)c1)c1ccc2c(c1)SC1=NS(=O)(=O)CCN12
inactive: [1] | [2] | [3] | [4]

COc1ccc2c(c1)C(C)=CC(C)(C)N2S(=O)(=O)c1ccc(Br)cc1
inactive: [1] | [2] | [3] | [4] | [5]

C[C@@H]1CCCCO[C@@H](CN(C)Cc2ccc(Cl)c(Cl)c2)[C@H](C)CN([C@@H](C)CO)C(=O)c2cc(NS(=O)(=O)c3ccc(Cl)cc3)ccc2O1
inactive: [1] | [2] | [3] | [4] | [5] | [6]; [10] 10.4% [at 0.5 µM, stronger effect = lower value] | [7] | [8]

COc1ccc(NC(=O)Nc2ccc3c(c2)C(=O)N([C@H](C)CO)C[C@@H](C)[C@@H](CN(C)C(=O)Cc2ccccc2)OCCCC[C@H](C)O3)cc1
inactive: [1] | [2] | [3] | [4] | [5] | [6]; [10] -34.5% | [7]

C[C@@H]1CN([C@H](C)CO)C(=O)c2cc(NC(=O)Nc3ccc(F)cc3)ccc2O[C@@H](C)CCCCO[C@H]1CN(C)S(=O)(=O)c1ccc(Cl)cc1
inactive: [1] | [2] | [3] | [4] | [5] | [6]; [10] -22.1% [at 16 µM, stronger effect = lower value] | [7]

C[C@@H]1CCCCO[C@H](CN(C)Cc2ccc(C(F)(F)F)cc2)[C@@H](C)CN([C@@H](C)CO)C(=O)c2cc(NS(=O)(=O)c3ccc(Cl)cc3)ccc2O1
inactive: [1] | [2] | [3] | [4] | [5] | [6]; [10] -151% | [7]

Cc1cccc(-c2ccc([C@H]3[C@@H](CO)N4CCCCN(S(=O)(=O)c5cccc(C)c5)C[C@@H]34)cc2)c1
inactive: [1] | [2] | [3] | [4] | [5] | [6]; [10] -13.6% | [7] | [8]

COc1ccc(-c2ccc3c(c2)[C@@H]2[C@@H](CCN2C(=O)NC2CCCCC2)[C@@H](CO)N3C)cc1
inactive: [1] | [2] | [3] | [4] | [5] | [6]; [10] -44.1% [at 9 µM, stronger effect = lower value] | [7]

COc1ccc2c3c(n(C)c2c1)[C@H](CO)N(C(=O)Nc1ccc(F)cc1)CC31CCN(S(=O)(=O)c2cccc(C)c2)CC1
inactive: [1] | [2] | [3] | [4] | [5] | [6]; [10] -14.5% | [7]

COc1cccc(S(=O)(=O)N(C)C[C@H]2OCc3ccccc3-c3c(n(C)c4ccccc34)C(=O)N([C@H](C)CO)C[C@H]2C)c1
inactive: [1] | [2] | [3] | [4] | [5] | [6]; [10] 28.2% [at 2.1 µM, stronger effect = lower value] | [7]

COc1ccc(S(=O)(=O)N(C)C[C@H]2OCCCC[C@@H](C)Oc3ccc(NS(=O)(=O)c4c(C)noc4C)cc3C(=O)N([C@H](C)CO)C[C@H]2C)cc1
inactive: [1] | [2] | [3] | [4] | [5] | [6]; [10] -13.5% | [7] | [8]

O=C(C[C@@H]1CC[C@H]2[C@@H](COC[C@H](O)CN2C(=O)Nc2ccc(Cl)c(Cl)c2)O1)NCc1ccc(Cl)cc1
inactive: [1] | [2] | [3] | [4] | [5] | [6]; [10] -36.1% | [7]

C[C@@H]1CCCCO[C@@H](CN(C)Cc2ccncc2)[C@H](C)CN([C@H](C)CO)C(=O)c2cc(NC(=O)Nc3ccc(C(F)(F)F)cc3)ccc2O1
inactive: [1] | [2] | [3] | [4] | [5] | [6]; [10] 17.2% [at 4.2 µM, stronger effect = lower value] | [7] | [8]
